Screening data deposited in PubChem BioAssay by National Center for Advancing Translational Sciences (NCATS).
VP16 counter: counter-screen for ROR gamma inhibitors: Gal4-VP16 reporter | AID 2546 | Drosophila S2 Gal4-VP16 UAS-luciferase, luminescence, 20 h | Potency, µM (titrated, usually from 53.6 µM), actives largely listed as inhibitors | actives 3.5% (n = 310,000);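 also: Gal4-VP16 expression switched on by copper sulfate through the metallothionein promoter; nearly all actives have a fitted effect of over 50% in size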
RORgamma inh: blocks mouse ROR gamma transcriptional activity | Drosophila S2 Gal4-RORgamma UAS-luciferase reporter, 20 h | Potency, µM (series often up to 53.6 µM), actives largely listed as inhibitors | actives 5.4% (n = 310,000) | P51450; also: nearly all actives have a fitted effect of over 60% in size
Target sequence (P51450 whole entry, looked up, the tested form may be a part): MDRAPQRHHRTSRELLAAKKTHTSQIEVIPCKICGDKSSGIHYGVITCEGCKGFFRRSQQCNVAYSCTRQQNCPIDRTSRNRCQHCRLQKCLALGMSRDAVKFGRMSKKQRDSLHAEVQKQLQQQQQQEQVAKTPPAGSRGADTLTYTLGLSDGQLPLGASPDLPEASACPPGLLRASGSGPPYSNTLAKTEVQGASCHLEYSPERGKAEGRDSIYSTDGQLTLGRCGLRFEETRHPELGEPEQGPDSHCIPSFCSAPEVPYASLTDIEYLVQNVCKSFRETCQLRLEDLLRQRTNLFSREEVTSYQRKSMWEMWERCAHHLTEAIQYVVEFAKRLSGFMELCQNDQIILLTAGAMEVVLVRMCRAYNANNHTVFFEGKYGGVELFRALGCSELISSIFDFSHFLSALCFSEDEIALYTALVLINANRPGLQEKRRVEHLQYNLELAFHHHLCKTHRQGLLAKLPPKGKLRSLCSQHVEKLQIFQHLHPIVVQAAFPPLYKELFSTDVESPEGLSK
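Drosophila Schneider cells stably carrying a metallothionein-driven Gal4 DBD–ROR gamma fusion and a UAS-Photinus luciferase reporter were exposed to compound for 1 hr, then induced with copper sulfate (700 uM final) for 20 hr at ambient temperature before luminescence reading.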
p53 reactivator: restores transcriptional activity of mutant p53; H1299 p53-A138V BP100-luciferase reporter, luminescence, 24 h; Potency, µM (series often up to 92.2 µM), usual class: activators; actives 0.063% (n = 320,000); AID 504706; also: nearly all actives have a fitted effect of over 45% in size
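p53-null H1299 cells stably carrying temperature-sensitive p53-A138V and a BP100-luciferase reporter were pinned with compounds (4-point, 1:5 series) and held 24 hrs at 37 deg C. Luminescence was read 10 min after detection reagent.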
ELG1 DNA repair: blocks ELG1-dependent DNA repair in HEK293T cells; HEK293T ELG1-luciferase reporter, luminescence, 16 h; DNA damage induced by 5-fluorouridine; Potency, µM (doses to about 46.1 µM), actives largely listed as inhibitors; actives 2.3% (n = 330,000); also: nearly all actives have a fitted effect of over 55% in size
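Luminescence from the luciferase reporter, measured 30 min after ONE-Glo reagent at room temperature, was the read-out. Beforehand, 2,000 cells per well were exposed for 16 hr at 37 °C to 5-fluorouridine together with compound or vehicle.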
BRCA1 expr act: increases BRCA1 expression; MCF7-BRCA1-FFLuc reporter, luminescence, 48 h; response scale: scaled: vehicle 0%, 10 µM genistein 100%; Potency, µM (titrated, usually from 46.1 µM), most hits filed as activators; actives 1.1% (n = 380,000); AID 624202; also: nearly all actives have a fitted effect of over 80% in size
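Reporter cells (MCF7, BRCA1 promoter-firefly luciferase) received library compounds across a concentration series for 48 h. End-point luminescence was measured and concentration-effect curves derived after normalization.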
Giardia killer: kills Giardia lamblia; Giardia lamblia trophozoite viability; activity change, % at 7.66 µM, hits read low; actives 0.15% (n = 340,000); in the data active = activity change below about -80%; inconclusive = between about -30% and that limit;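 also: parasites exposed to compound for two days anaerobically before the ATP read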
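ATP-content bioluminescence gauges trophozoite survival. Cells (100/well) receive compound and incubate anaerobically for 48 hrs at 37 deg C; detection reagent follows for 15-30 min at room temperature.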
Numbers stand for hits; n = inactive; u = inconclusive; x = not tested or not shown; [ ] = another dose, or the depositor's remark. Only some compounds are listed: those with a hit (about 7.6% of all), similar ones and a draw of the others. Unless noted, calls follow the shape of the dose curve; as a rule, active = well fitted curve in the direction sought with a large enough effect; inconclusive = small, poorly fitted or top-dose-only effect, or another doubt; inactive = no such curve, though single readings can be large; an effect the other way counts as inactive or inconclusive.

SMILES	VP16 counter	RORgamma inh	p53 reactivator	ELG1 DNA repair	BRCA1 expr act	Giardia killer
CCCC[C@@H](CN[C@H](C)CNC)NCC1CCC(C(C)(C)C)CC1 (some centres not stated)	n	11µM	x	u	n	n
CCOc1ccc(N=C2SCC(=O)N2CC)cc1	n	n	x	n	n	n
Cc1cccc2c(=O)c(-c3ccc(Cl)cc3)c(NC(=O)c3ccco3)oc12	n	n	n	u	n	n
Cc1ccc(S(=O)(=O)N2C[C@H]3[C@H]4C(=O)N(c5ccccc5)C(=O)[C@H]4C[C@H](OC(=O)NC4CCCC4)[C@@]3(O)C2)cc1	x	x	x	x	n	x
CC(C)n1nc(C(=O)Nc2cccc(S(=O)(=O)NCc3ccco3)c2)c2ccccc2c1=O	n	n	n	u	n	n
COc1cc(OC)cc(C(=O)NC(=S)Nc2cc3oc4ccccc4c3cc2OC)c1	u	1.4µM	n	n	n	n
CC1CCCN(S(=O)(=O)c2ccc(C(=O)Nc3nnc(-c4ccccn4)o3)cc2)C1 (configuration not stated)	n	1.8µM	n	u	n	n
COc1ccccc1-c1cc(C(=O)N2CCc3ccccc3C2)c2ccccc2n1	n	u	n	13µM	x	x
COc1cccc(/C=N/n2c(N)nc3ccccc32)c1OC	u	u	n	u	10µM	n
CSc1ccc(/C=N/NC(=O)c2ccc(O)cc2)cc1	2.2µM	0.56µM	u	u	u	n
CCOC(=O)c1c(C)[nH]c(C(=O)Cn2c(=O)c3c(ncn3CC)n(Cc3ccccc3)c2=O)c1C	n	n	n	21µM	n	n
O=C(CCCn1c(=S)[nH]c2ccsc2c1=O)NCCc1ccccc1	u	u	n	u	n	n
COc1ccccc1Cn1c(=S)[nH]c2cc(C(=O)N3CCN(c4ccccc4OC)CC3)ccc2c1=O	n	u	n	n	n	n
COc1c(Cl)cccc1-c1cn2ccccc2n1	u	11µM	u	u	u	n
COc1cccc(C2C=C(c3cccs3)Nc3ncnn32)c1OC (configuration not stated)	u	11.2µM	n	n	n	n
CS(=O)(=O)N(CC(=O)N1CCN(C(c2ccccc2)c2ccccc2)CC1)C1CCCCC1	n	13µM	n	u	n[1.84 µM]	n
Cc1ccc(C)c(-c2csc(Nc3ncccn3)n2)c1	n	n	n	u	n	n
COc1ccc(C(=O)NC(=S)N2CCCC2)cc1	n	n	n	n	n	n
CN(C)CCCN(C(=O)c1ccc(S(=O)(=O)N(C)Cc2ccccc2)cc1)c1nc2cc3c(cc2s1)OCO3	u	8.91µM	n	n	n	n
O=C1/C(=C/c2ccc(O)c([N+](=O)[O-])c2)SC(=S)N1Cc1ccccc1	n	n	n	18.3µM	n	u
COc1ccccc1C(=O)NCC(=O)N/N=C/c1cc(Br)ccc1OCc1ccccc1	n	n	n	7.31µM	n	u
CCOCCCNC(=O)c1ccc2c(c1)ncn2-c1ccc(CC)cc1	n	n	n	u	n	n
CCOc1ccc2nc(Cl)c(C3CC(c4ccccc4)=NN3C(=O)c3ccco3)cc2c1 (configuration not stated)	n	n	n	n	x	x
COc1ccc(Cl)cc1N(C(C)C(=O)O)S(C)(=O)=O (configuration not stated)	n	n	n	n	n	n
Nc1nc2ccccc2cc1C(=O)NCc1ccc(Cl)cc1Cl	x	x	x	x	n	x
CCCCCCNc1nc(-c2ccc(OC)cc2)c(CCC(=O)O)s1	15.8µM	u	n	n	n	n
O=C(CCSc1nc(-c2ccc3c(c2)OCO3)cc(C(F)(F)F)n1)NCc1ccccc1	n	n	n	u	n	n
O=C(O)c1ccc(C[n+]2c(-c3ccccc3)csc2Nc2ccccc2)cc1	n	5.62µM	n	n	n	n
CCN(Cc1ccncc1)C(=S)Nc1ccc(Cl)cc1	n	n	n	u	n	n
COc1ccc(NS(=O)(=O)c2ccc(OC)c(N(C)S(=O)(=O)c3ccc(Cl)cc3)c2)cc1	11µM	u	u	n	n	n
